Reference: PubChem BioAssay (EPA / NIEHS)
Active and inactive are the calls of the source. How the source made its calls: active means hit-call score of the fitted dose curve at least 0.9, where 1 is the maximum; inactive means score below 0.9.

These compounds were tested on Cytochrome P450 (CYP24A1), CYP24A1 (gene 1591) (assay: LTEA_HepaRG_CYP24A1: Life Technologies and Expression Analysis (LTEA) Assay for Cytochrome P450 (CYP24A1) using HepaRG (AID 2283478)). Conditions: mRNA level, 48 h; actives raise or lower the signal.
Protocol: LTEA_HepaRG is a cell based, multiplexed-readout assay that uses HepaRG, a human liver cell line, with measurements taken at 48 hours after chemical dosing on a 96-well plate.LTEA_HepaRG_CYP24A1 is one of 102 assay component(s) measured in the LTEA HepaRG cell culture assay. It is a marker of NR mediated metabolism.Data from the assay component LTEA_HepaRG_CYP24A1 was analyzed into 1 endpoint. This assay endpoint, LTEA_HepaRG_CYP24A1, was analyzed with bidirectional fitting relative to DMSO as the negative control and baseline of activity. Using a type of inducible reporter, measures of mRNA induction for gain or loss-of-signal activity can be used to understand regulation of transcription factor activity. To generalize the intended target to other relatable targets, this assay endpoint is annotated to the cyp intended target family, where the subfamily is xenobiotic metabolism.
A total of 1060 chemcials from the ToxCast library were tested in eight-point concentration-response experiments. Cell culture and cytotoxicity assays were conducted at Thermo Fisher Scientific's Custom Services facility (Madison, WI). A single lot of human HepaRG cells (Thermo Fisher Scientific, Frederick, MD) was used for the cell culture experiments. 96-well format collagen type I coated plates of human HepaRG cells were prepared using established methods. Briefly, cryopreserved HepaRG cells were thawed, plated at a density of approximately 100,000 cells/well in HepaRG Thaw, Plate, and General Purpose media (HPRG770, Thermo Fisher Scientific), and incubated for 48 hours. 0.5% DMSO was selected as vehicle control to balance the requisite need of DMSO in HepaRG cultures to maintain differentiation (for example, baseline metabolism, proportions of hepatocytes vs. cholangiocytes), while enabling further hepatic receptor pathway activation (for example, PXR and CAR) in response to chemical exposure. 48 hours after plating, the culture medium was replaced with HepaRG Serum-Free Incudtion Media. Cells were exposed to each test chemical in duplicate and maintained in CO2 incubators for another 48 hours. Chemical plates were thawed to room temperature and 200x concentrations of treatment groups were prepared. 8-point conentration-reponse curves were made with the highest exposure at 100 uM, followed by half-log dilutions, all in 0.5% DMSO. Each test plate contained variouse controls, induction positive controls (1mM phenobarbital), cytotoxicity positive controls ([…] aflatoxin B1), vehicle controls (0.5% DMSO), and total lysis controls (0.5% DMSO). Cell morphology images were taken using an Essen IncuCyte FLR automated microscope, with six 96-well plates imaged in about 24 minutes. Images were captured and exported and JPEG files. Spent culture media was transfered to black-well plates for the LDH assay, and remaining media was sorted at -80 C for later use. Cells were treated with RLT buffer and frozen until shipped for gene expression analysis. Total RNA was isolated from the cell suspension in 75 uL of Buffer RLT (Qiagen, Germantown, MD 20874) by Quintiles/Expression Analysis (Durham, NC) using a custom isolation procedure. Total RNA from each plate well was transferred to a preamplification plate. Fluidigm's 96.96 Dynamic ArrayTM (Fluidigm, Amsterdam, the Netherlands) technology was used for gene expression analyses by quantitative reverse transcription polymerase chain reaction (qRT-PCR, performed by Quintiles/Expression Analysis, Durham, NC)89. Standard TaqManTM Assays (Applied Biosystems/ThermoFisher Scientific, Foster City, CA) were used to assess the expression of 93 genes selected based on their selectivity and sensitivity to important hepatic receptors known to be modulated by environmental chemicals; importance in human hepatocyte functionality; and hepatotoxicity. […]

Structure (SMILES) | outcome | AC50
Cc1c(F)c(F)c(COC(=O)C2C(/C=C(\Cl)C(F)(F)F)C2(C)C)c(F)c1F (stereo not given) | inactive | –
CCOC(=O)C(Cl)Cc1cc(-n2nc(C)n(C(F)F)c2=O)c(F)cc1Cl (stereo not given) | inactive | –
CCOc1cc(Oc2ccc(C(F)(F)F)cc2Cl)ccc1[N+](=O)[O-] | inactive | –
COC(=O)c1ccccc1C(=O)OC | inactive | –
C#CCOS(=O)OC1CCCCC1Oc1ccc(C(C)(C)C)cc1 (stereo not given) | inactive | –
Oc1ccccc1-c1ccccc1 | inactive | –
COC(=O)N(OC)c1ccccc1COc1ccn(-c2ccc(Cl)cc2)n1 | inactive | –
Fc1ccc(Oc2ccnc3cc(Cl)cc(Cl)c23)cc1 | inactive | –
CC(Oc1ccc(Cl)cc1Cl)C(=O)O (stereo not given) | inactive | –
CO/C=C(/C(=O)OC)c1ccccc1Oc1cc(Oc2ccccc2C#N)ncn1 | inactive | –
CNC(=O)ON=CC(C)(C)SC | inactive | –
CC(C)(C)c1ccc(CSc2cnn(C(C)(C)C)c(=O)c2Cl)cc1 | inactive | –
CCCC1COC(Cn2cncn2)(c2ccc(Cl)cc2Cl)O1 (stereo not given) | inactive | –
CN(C)C(=S)SSC(=S)N(C)C | inactive | –
CCCCC(CC)COC(=O)c1ccccc1C(=O)OCC(CC)CCCC (stereo not given) | inactive | –
CON(C)C(=O)Nc1ccc(Cl)c(Cl)c1 | inactive | –
COC(=O)C(C)Oc1ccc(Oc2ccc(Cl)cc2Cl)cc1 (stereo not given) | inactive | –
COc1ccc(C(c2ccc(OC)cc2)C(Cl)(Cl)Cl)cc1 | inactive | –
C=CCC1=C(C)[C@@H](OC(=O)[C@@H]2[C@@H](C=C(C)C)C2(C)C)CC1=O | inactive | –
CCCN(CCC)c1c([N+](=O)[O-])cc(S(N)(=O)=O)cc1[N+](=O)[O-] | inactive | –

Structure (SMILES) | outcome | AC50
CCNc1nc(Cl)nc(NCC)n1 | inactive | –
N#CC(CCc1ccc(Cl)cc1)(Cn1cncn1)c1ccccc1 (stereo not given) | inactive | –
CC(C)Oc1cc(-n2nc(C(C)(C)C)oc2=O)c(Cl)cc1Cl | inactive | –
CCCCNC(=O)OCC#CI | inactive | –
O=C(O)c1nc(Cl)ccc1Cl | inactive | –
CC(C)C1(C)N=C(c2nc3ccccc3cc2C(=O)O)NC1=O (stereo not given) | inactive | –
CCOP(=S)(OCC)SCn1c(=O)oc2cc(Cl)ccc21 | inactive | –
Cc1cc(Cl)ccc1OCC(=O)O | inactive | –
Cc1ccc(-c2c(Cl)nc(C#N)n2S(=O)(=O)N(C)C)cc1 | – | 10 nM (active)
CCCCOC(=O)c1ccccc1C(=O)OCCCC | inactive | –
N#Cc1cc(Br)c(O)c(Br)c1 | inactive | –
C=CCC1=C(C)C(OC(=O)C2C(C=C(C)C)C2(C)C)CC1=O (stereo not given) | inactive | –
CCNc1nc(Cl)nc(NC(C)C)n1 | inactive | –
COc1nc(NC(C)C)nc(NC(C)C)n1 | inactive | –
CCc1nn(C)c(C(=O)NCc2ccc(C(C)(C)C)cc2)c1Cl | inactive | –
CCON=C(CC)C1=C(O)CC(c2c(C)cc(C)cc2C)CC1=O (stereo not given) | inactive | –
CCOC(=O)CC(SP(=S)(OC)OC)C(=O)OCC (stereo not given) | inactive | –
COP(N)(=O)SC (stereo not given) | inactive | –
O=C(Nc1ccccc1)Nc1ccnc(Cl)c1 | inactive | –
N#Cc1nn(-c2c(Cl)cc(C(F)(F)F)cc2Cl)c(N)c1S(=O)C(F)(F)F (stereo not given) | inactive | –
